Rows were chosen to be rich in hits. Some 0.89% of all compounds tested hit in one or more screens of this group.
CIT2 TOR yeast – yeast TOR pathway CIT2-GFP modulation; 320,000 tested, 0.065% active; S. cerevisiae CIT2-GFP strain, flow cytometry, 3 h; 100 means same as DMSO wells; GFP response vs DMSO, % at 10 µM;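 active = GFP response relative to DMSO above a set limit, near the screen mean plus 3 SD, cut at about 150% in these data; inconclusive = Fewer than 70 cells measured for a yeast strain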;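 also: ratio of well median GFP fluorescence to mean of DMSO wells on the plate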
RPL19A-GFP yeast – yeast TOR pathway RPL19A-GFP modulation | percent response vs DMSO, % at 10 µM | 330,000 tested, 0.3% active | AID 2025 | S. cerevisiae RPL19A-GFP strain, flow cytometry, 3 h; active compounds read low;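 active = percent response vs DMSO below 50%; inconclusive = fewer than 70 events counted for the yeast strain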;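 also: median channel GFP fluorescence of the barcoded RPL19A-GFP strain; lower means less RPL19A-GFP as with rapamycin TOR inhibition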
LAP4-GFP MLPCN – yeast TOR pathway LAP4-GFP modulation. S. cerevisiae LAP4-GFP multiplex, flow cytometry GFP, 3 h; median GFP as percent of DMSO wells. AID 2023. 320,000 tested, 0.34% active. GFP response vs DMSO, % at 10 µM;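 active = GFP response vs DMSO above a set limit, about the screen mean plus 3 SD, cut at about 150% in these data; inconclusive = under 70 cell events counted for the yeast strain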
MEP2-GFP yeast – yeast TOR pathway MEP2-GFP modulation; 330,000 tested, 0.51% active; GFP response vs DMSO, % at 10 µM; S. cerevisiae MEP2-GFP strain, flow cytometry GFP, 3 h; 100% = DMSO control level;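 active = GFP response versus DMSO above a set limit, roughly screen mean plus 3 SD, cut at about 180% in these data; inconclusive = fewer than 70 cells counted for a yeast strain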;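 also: median GFP fluorescence of the barcode-gated MEP2-GFP cells per well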
AGP1-GFP MLPCN – yeast TOR pathway AGP1-GFP modulation. GFP response vs DMSO, % at 10 µM. 320,000 tested, 0.02% active. S. cerevisiae AGP1-GFP multiplex flow cytometry, 3 h; GFP as percent of DMSO wells;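 active = GFP response relative to DMSO above a set limit, near screen average plus 3 SD, cut at about 150% in these data; inconclusive = fewer than 70 cells counted for the yeast strain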;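 also: median GFP channel fluorescence of the gated AGP1 strain per well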
Hits are given with their value; 0 = inactive; ? = inconclusive; [ ] = another dose, or the depositor's remark.

SMILES | CIT2 TOR yeast | RPL19A-GFP yeast | LAP4-GFP MLPCN | MEP2-GFP yeast | AGP1-GFP MLPCN
Cc1ccc(/C=C2\C(=O)NC(=O)N(CC3CCCO3)C2=O)s1 (configuration not stated) | 0 | 0 | 191 | 0 | 0
CN1C(=O)C(=Cc2c(OCc3cnc(Cl)s3)ccc3ccccc23)C(=O)N(C)C1=O | 0 | 0 | 0 | 0 | 0
COc1cc2c(cc1OC)C(C(=O)NC(C)C)C1CCCCN1C2=O (configuration not stated) | ? | 31[may fluoresce violet] | 0 | 498[may fluoresce violet] | ?
O=c1[nH]c(=O)n(Cc2ccc(F)cc2)c(O)c1C=NCCN1CCCCC1 | 0 | 0 | 0 | 179 | 0
O=C1NC(=O)N(CCc2ccc(F)cc2)C(=O)/C1=C/c1ccco1 | 0 | 0 | 182 | 0 | 0
N#CC(C#N)=NNc1ccc(-n2ccc(C(F)(F)F)n2)cc1 | 0 | 0 | 198 | 0 | 0
CCOC(=O)C(O)(c1ccc(NC(=S)NC(=O)c2ccc(Cl)cc2Cl)c(C)c1)C(F)(F)F (configuration not stated) | ? | 28[may fluoresce violet] | ? | 215[may fluoresce violet] | ?
CCN(CC)c1ccc(/C=C/[N+](=O)[O-])cc1 | 0 | 0 | 160 | 0 | 0
CN(C)CC1CSCCC1(O)c1ccc(Cl)cc1 (configuration not stated) | ? | 45[may fluoresce violet] | 0 | 205[may fluoresce violet] | ?
O=c1[nH]c(=O)n(Cc2ccccc2)c(O)c1/C=N/NCCO | 0 | 0 | 0 | 0 | 0
C/C(=N\NC(=O)c1ccncc1)c1c(O)n(-c2ccccc2)c(=O)[nH]c1=O | 0 | 0 | 0 | 0 | 0
CC[C@H](C)/C=C(C)/C=C/C1=CC2=C(Cl)C(=O)[C@](C)(OC(C)=O)C(=O)C2=CO1 | ? | 38[may fluoresce violet] | 0 | 0 | 0
CC1=NCCc2c1[nH]c1cc(O)ccc21 | ? | 0 | 0 | 197[may fluoresce violet] | 0
CN1C(=O)C(=Cc2ccc(SC3CCCCC3)o2)C(=O)N(C)C1=O | 0 | 0 | 151 | 0 | 0
O=C(C1CCN(S(=O)(=O)N2CCOCC2)CC1)N1CCC2(CC1)OCCO2 | 0 | 0 | 0 | 0 | 0
COc1ccc2c3c([nH]c2c1)C(C)=NCC3 | ? | 0 | 0 | 259[may fluoresce violet] | 0
COc1ccc2[nH]cc(C3=CCNCC3)c2c1 | 171 | 0 | 174 | 183 | 0
C1=NCCc2c1[nH]c1ccccc21 | 0 | 0 | 0 | 0 | 0
CCN(CC)c1ccccc1 | 0 | 0 | 0 | 0 | 0
COc1cc2c(cc1OC)C(C(=O)NCCC(C)C)C1CCCCN1C2=O (configuration not stated) | 0 | 0 | 0 | 0 | 0
CCC(=NCCC1=CCCCC1)c1c(O)[nH]c(=O)[nH]c1=O | 0 | 0 | 0 | 0 | 0
FC(F)(F)c1cccc(-n2nnnc2C2(N3CCOCC3)CCCCC2)c1 | 0 | 0 | 0 | 0 | 0
Nc1ccc(N=Nc2ccccc2)cc1 | 0 | 0 | 190 | 0 | 0
O=C1NC(=S)N(c2ccccc2)C(=O)/C1=C/c1ccco1 | 0 | 0 | 157 | 0 | 0
COc1ccc2[nH]cc(CCN=C(N)N)c2c1 | 0 | 0 | 0 | 0 | 0
SMILES | CIT2 TOR yeast | RPL19A-GFP yeast | LAP4-GFP MLPCN | MEP2-GFP yeast | AGP1-GFP MLPCN
COC(=O)C(O)(c1ccc(NC(=S)NC(=O)c2ccc(Cl)cc2Cl)c(C)c1)C(F)(F)F (configuration not stated) | 0 | 0 | 0 | 0 | 0
O=P(NS(=O)(=O)c1ccc(Br)cc1)(Oc1ccccc1)Oc1ccccc1 | 0 | 0 | 0 | 0 | 0
CCOC(=O)c1c(NC(NC(=O)CF)C(Cl)(Cl)Cl)sc2c1CCCC2 (configuration not stated) | 0 | 0 | 0 | 0 | 0
Cc1cc(OCc2nn[nH]n2)c2c3c(c(=O)oc2c1)CCC3 | 0 | 0 | 0 | 0 | 0
COc1ccc2c(c1)[nH]c1c(C)nccc12 | 0 | 0 | 0 | 0 | 0
COc1cc(/C=C/C(=O)c2c(O)n(CCc3ccccc3)c(=O)[nH]c2=O)ccc1O | 0 | 0 | 0 | 585 | 0
CCN(CC)c1ccc(/C=C2\C(=O)NC(=O)N(CC3CCCO3)C2=O)cc1 (configuration not stated) | 0 | 0 | 0 | 0 | 0
CC[C@@]1(O)C(=O)OCc2c1cc1n(c2=O)Cc2cc3ccccc3nc2-1 | 0 | 0 | 160 | 0 | 0
CC(=O)OC1N=C(c2ccc(Cl)cc2)c2cc(Br)ccc2NC1=O (configuration not stated) | ? | 0 | 0 | 451[may fluoresce violet] | 0
O=C(O)c1cccc(N=Nc2c(O)[nH]c(=O)[nH]c2=O)c1 | 0 | 0 | 0 | 0 | 0

Compound activity as filed in PubChem BioAssay.
